According to PubChem BioAssay:
“And” between values parts separate entries of the source, which are not always exact repeats. Identical values can stand only once. The source made the active and inactive calls. Unless noted, no rule for the calls is given here.

Tests used:
[1] = system: Wnt5a (protein binding on small-molecule microarray); assay: Wnt5a binders on small-molecule microarray, primary screen, biophysical, 635/667 nm fluorescence (AID 1142); conditions: 635 nm fluorescence, higher = more signal;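 also: fluorescence read at 667 nm with signal to noise per printed feature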
[2] = cell viability in Huh7 cells, primary screen, cytotoxicity control for HCV replication inhibitor project, CellTiter-Glo luminescence, basal, 48 h (AID 1143); conditions: Huh7 HCV replicon, higher = more signal, called active from +8 up or from −8 down;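 also: Huh7 hepatoma cells carrying a hepatitis C replication reporter with no stimulus; test concentration not given here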
[3] = P. aeruginosa biofilm formation inhibitors, primary screen, PAO1 strain, BacTiter-Glo luminescence, LB-PBS (AID 1144); conditions: 12 h, higher = more signal
[4] = CREB reporter modulators without forskolin, primary screen, cell-based, PC12, CRE-LacZ reporter, unstimulated (AID 1145); conditions: no forskolin, luminescence, 4.5 h, higher = more signal, called active from +8 up or from −8 down
[5] = CREB reporter modulators under forskolin, primary screen, cell-based, PC12, CRE-LacZ reporter, forskolin-stimulated (AID 1146); conditions: luminescence, 4.5 h, higher = more signal, called active from +8 up or from −8 down;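 also: PC12 cells with 6xCRE LacZ reporter stimulated by forskolin 10 µM; beta-galactosidase reporter signal reflecting CREB driven transcription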
[6] = target: Streptavidin (Streptomyces avidinii) (UniProt P22629); assay: streptavidin binders on small-molecule microarray, primary screen, artefact control for SMM compound annotation, biophysical, 635/667 nm fluorescence (AID 1147); conditions: streptavidin binding, higher = more signal;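 also: signal reflects streptavidin binding to arrayed compounds as a control protein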
Chain of Streptavidin (Streptomyces avidinii) (P22629 whole entry, looked up): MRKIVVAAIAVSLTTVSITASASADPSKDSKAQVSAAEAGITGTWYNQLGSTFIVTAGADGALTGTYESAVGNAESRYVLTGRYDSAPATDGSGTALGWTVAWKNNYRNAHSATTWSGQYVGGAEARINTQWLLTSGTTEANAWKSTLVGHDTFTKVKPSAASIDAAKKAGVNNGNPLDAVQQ

[7] = small-molecule binders of probe aInhba, primary screen, biochemical, small-molecule microarray, 635/667 nm fluorescence (AID 1148); conditions: higher = more signal;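 also: score merges 667nm spot fluorescence with signal-to-noise for antibody binding to printed compounds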
[8] = target: Torsin-1A (Homo sapiens) (UniProt O14656); assay: torsin A binders from cell lysate, primary screen, small-molecule microarray, wild-type, 635/667 nm (AID 1149); conditions: COS7 hTOR1A-WT lysate, 635 nm fluorescence, higher = more signal
Chain of Torsin-1A (Homo sapiens) (O14656 whole entry, looked up): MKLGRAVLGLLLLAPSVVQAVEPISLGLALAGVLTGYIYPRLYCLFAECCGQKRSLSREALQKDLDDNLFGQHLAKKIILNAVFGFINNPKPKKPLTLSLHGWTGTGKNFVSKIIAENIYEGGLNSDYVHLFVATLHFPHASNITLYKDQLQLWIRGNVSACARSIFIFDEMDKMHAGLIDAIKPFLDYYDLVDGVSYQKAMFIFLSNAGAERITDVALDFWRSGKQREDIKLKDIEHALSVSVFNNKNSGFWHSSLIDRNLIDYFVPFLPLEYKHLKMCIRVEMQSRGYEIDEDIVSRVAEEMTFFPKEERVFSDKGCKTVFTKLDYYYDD

[9] = target: Torsin-1A (Homo sapiens) (UniProt O14656); assay: small-molecule binders of mutant TOR1A in lysate, primary screen, cell lysate, small-molecule microarray, COS7 lysate, 635/667 nm fluorescence (AID 1150); conditions: COS7 hTOR1A mutant lysate, 635 nm fluorescence, higher = more signal;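 also: score pools 667 nm emission and signal to noise measuring lysate protein binding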
[10] = system: Sonic hedgehog protein (Shh); assay: small-molecule binders of Shh protein, primary screen, biochemical, small-molecule microarray, 635/667 nm fluorescence (AID 1151); conditions: small-molecule microarray binding, 635 nm fluorescence; higher = more signal;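 also: Shh protein binding to compounds spotted on small-molecule microarray slides; score combines spot fluorescence intensity with signal-to-noise across triplicate slides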
[11] = E. coli DRC41 culture turbidity changes, primary screen, E. coli filamentation inducer project, strain DRC41, OD650, 48 h (AID 1152);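 also: E. coli MC1000 strain DRC41 lacking acrAB efflux pump and sulA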; conditions: E. coli DRC41 (acrAB sulA), higher = more signal, called active from +8 up or from −8 down
[12] = small-molecule binders of probe aLefty1, primary screen, biochemical, small-molecule microarray, 635/667 nm fluorescence (AID 1153); conditions: higher = more signal;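 also: score merges spot fluorescence with signal-to-noise ratio from the scanned slide images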
[13] = PSAC antagonists in infected red cells, primary screen, cell-based, P. falciparum Indochina, OD700, 1 h (AID 1154); conditions: P. falciparum Indochina infected RBC osmotic lysis, higher = more signal, called active from +8 up or from −8 down
[14] = PSAC antagonists in infected red cells, primary screen, cell-based, P. falciparum Indochina, OD700, 2 h (AID 1155);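 also: lysis reports solute entry through the parasite surface anion channel PSAC; channel blockers reduce lysis of infected cells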; conditions: P. falciparum Indochina infected erythrocytes, osmotic lysis OD700; higher = more signal, called active from +8 up or from −8 down
[15] = osmotic lysis modulators in infected erythrocytes, primary screen, PSAC antagonist project, cell-based, P. falciparum Indochina, OD700, 3 h (AID 1156); conditions: higher = more signal, called active from +8 up or from −8 down
[16] = PSAC antagonists in infected red cells, primary screen, cell-based, P. falciparum Indochina, OD700, 18 h (AID 1157); conditions: P. falciparum Indochina infected erythrocytes, osmotic lysis OD700, 18 h; higher = more signal, called active from +8 up or from −8 down
[17] = modulators of S6 phosphorylation in cells, primary screen, cell-based, A549, cytoblot, luminescence, serum-stimulated (AID 1158); conditions: A549 phospho-S6 cytoblot, 5 h, higher = more signal;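 also: serum-stimulated A549 lung adenocarcinoma cells; signal is phosphorylated S6 detected by cytoblot immunostaining with HRP secondary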
[18] = target: NADPH oxidase 2 (Homo sapiens) (UniProt P04839); assay: NOX2-dependent H2O2 signal modulators, primary screen, NOX inhibitor project, cell-based, HEK293-NOX2, PMA-stimulated, Amplex Red fluorescence (AID 1159); conditions: 45 min, higher = more signal, called active from +8 up or from −8 down; also: test concentration not given here
Chain of NADPH oxidase 2 (Homo sapiens) (P04839 whole entry, looked up): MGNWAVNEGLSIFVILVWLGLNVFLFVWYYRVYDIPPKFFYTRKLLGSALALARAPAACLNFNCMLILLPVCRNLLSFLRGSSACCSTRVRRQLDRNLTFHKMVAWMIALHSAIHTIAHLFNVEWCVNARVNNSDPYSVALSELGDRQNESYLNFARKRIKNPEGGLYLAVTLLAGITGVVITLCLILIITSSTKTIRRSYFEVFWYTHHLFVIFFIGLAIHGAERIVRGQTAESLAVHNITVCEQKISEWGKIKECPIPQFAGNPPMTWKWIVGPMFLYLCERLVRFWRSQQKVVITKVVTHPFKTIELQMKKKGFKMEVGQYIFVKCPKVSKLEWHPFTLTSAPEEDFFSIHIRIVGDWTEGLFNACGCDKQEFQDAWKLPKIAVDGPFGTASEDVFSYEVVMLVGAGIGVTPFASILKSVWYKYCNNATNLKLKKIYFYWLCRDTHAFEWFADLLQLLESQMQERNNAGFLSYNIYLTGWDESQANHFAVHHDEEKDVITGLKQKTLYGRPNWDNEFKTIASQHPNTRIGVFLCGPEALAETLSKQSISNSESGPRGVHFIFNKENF

[19] = target: NADPH oxidase 4 (Homo sapiens) (UniProt Q9NPH5); assay: NOX4-dependent H2O2 signal modulators, primary screen, NOX inhibitor project, cell-based, HEK293-NOX4, tetracycline-induced, Amplex Red fluorescence (AID 1160); conditions: 45 min, higher = more signal, called active from +8 up or from −8 down
Chain of NADPH oxidase 4 (Homo sapiens) (Q9NPH5 whole entry, looked up): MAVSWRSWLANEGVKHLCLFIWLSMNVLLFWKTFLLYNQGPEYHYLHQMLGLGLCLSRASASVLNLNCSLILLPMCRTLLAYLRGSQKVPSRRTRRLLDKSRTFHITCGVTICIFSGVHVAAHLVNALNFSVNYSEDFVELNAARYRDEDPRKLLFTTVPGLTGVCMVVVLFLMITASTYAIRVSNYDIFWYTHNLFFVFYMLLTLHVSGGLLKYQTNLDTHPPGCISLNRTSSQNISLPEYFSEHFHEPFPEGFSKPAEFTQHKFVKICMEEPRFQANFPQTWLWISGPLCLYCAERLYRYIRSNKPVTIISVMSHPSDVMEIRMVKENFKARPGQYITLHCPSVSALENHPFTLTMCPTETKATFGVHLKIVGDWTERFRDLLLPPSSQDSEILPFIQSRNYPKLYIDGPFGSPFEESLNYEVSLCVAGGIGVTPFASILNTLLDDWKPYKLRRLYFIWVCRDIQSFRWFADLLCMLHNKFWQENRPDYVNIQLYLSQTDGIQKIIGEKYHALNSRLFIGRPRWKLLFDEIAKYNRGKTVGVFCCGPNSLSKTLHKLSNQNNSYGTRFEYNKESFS

[20] = target: NADPH oxidase 5 (Homo sapiens) (UniProt Q96PH1); assay: NOX5-dependent H2O2 signal modulators, primary screen, NOX inhibitor project, cell-based, HEK293-NOX5, Amplex Red fluorescence (AID 1161); conditions: HEK293-NOX5, ionomycin, 45 min, higher = more signal
Chain of NADPH oxidase 5 (Homo sapiens) (Q96PH1 whole entry, looked up): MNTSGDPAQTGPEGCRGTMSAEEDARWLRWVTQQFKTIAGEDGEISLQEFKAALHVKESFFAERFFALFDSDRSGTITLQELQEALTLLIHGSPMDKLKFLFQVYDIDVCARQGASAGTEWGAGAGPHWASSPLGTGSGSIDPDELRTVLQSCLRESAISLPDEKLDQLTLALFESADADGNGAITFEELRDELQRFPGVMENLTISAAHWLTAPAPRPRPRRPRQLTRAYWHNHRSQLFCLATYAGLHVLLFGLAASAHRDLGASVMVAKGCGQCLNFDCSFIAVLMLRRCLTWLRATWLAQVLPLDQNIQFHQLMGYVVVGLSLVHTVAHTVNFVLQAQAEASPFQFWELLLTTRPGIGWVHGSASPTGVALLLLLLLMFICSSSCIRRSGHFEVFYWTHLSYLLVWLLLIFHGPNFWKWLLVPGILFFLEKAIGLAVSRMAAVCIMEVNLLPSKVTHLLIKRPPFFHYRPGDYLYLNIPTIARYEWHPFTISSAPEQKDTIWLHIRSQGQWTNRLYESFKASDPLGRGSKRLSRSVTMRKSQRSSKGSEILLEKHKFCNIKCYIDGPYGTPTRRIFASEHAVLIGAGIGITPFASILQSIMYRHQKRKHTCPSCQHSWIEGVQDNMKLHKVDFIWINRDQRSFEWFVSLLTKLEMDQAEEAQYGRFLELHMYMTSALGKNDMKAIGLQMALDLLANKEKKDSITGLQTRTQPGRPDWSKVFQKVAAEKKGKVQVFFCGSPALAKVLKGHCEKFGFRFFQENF

Row | Structure (SMILES) | composite z-score [1] | z-score [2] | z-score [3] | z-score [4] | z-score [5] | composite z-score [6] | composite z-score [7] | composite z-score [8] | composite z-score [9] | composite z-score [10] | z-score [11] | composite z-score [12] | z-score [13] | z-score [14] | z-score [15] | z-score [16] | z-score [17] | z-score [18] | z-score [19] | z-score [20]
1 | C=CCN(C(=O)C1N(CCOCCO)C(=O)C2C(C(=O)O)C3C=CC21O3)c1ccc(OC)cc1 (stereo not given) | -0.571 and -0.317 | -0.769 (inactive) and -0.89 (inactive) | 0.0762 (inactive) and 0.0838 (inactive) | 0.329 (inactive) and 0.463 (inactive) | 0.373 (inactive) and -0.121 (inactive) | -1.35 and -1.27 | -0.186 and -0.296 | -1.81 and -2.21 | -1.91 and -1.9 | -1.31 and -0.761 | 0.168 (inactive) and 0.839 (inactive) | -0.262 and -0.243 | -0.586 (inactive) and -1.15 (inactive) | 0.0933 (inactive) and -0.0778 (inactive) | -1.1 (inactive) and -0.285 (inactive) | -0.0612 (inactive) and -0.161 (inactive) | 1.4 and -0.338 | 0.073 (inactive) and 0.856 (inactive) | -0.509 (inactive) and -0.782 (inactive) | 0.624 and -0.275
2 | COC(=O)C1=C(C)N(Cc2ccccc2)[C@]23O[C@](C(=O)OC)(C(=O)N2[C@@H]1c1ccccc1)[C@H]1CCCC(=O)[C@H]13 | 0.04 and -0.0686 | -3.29 (inactive) and -2.24 (inactive) | -0.375 (inactive) and -1.01 (inactive) | 0.563 (inactive) and 2.64 (inactive) | -0.771 (inactive) and -0.693 (inactive) | 0.3 | 0.114 and -0.018 | 0.165 and 0.434 | 0.815 and 0.262 | 0.396 and 0.436 | 0.0211 (inactive) and -0.587 (inactive) | -0.0559 and 0.101 | 1.12 (inactive) and 0.466 (inactive) | 0.314 (inactive) and 0.0982 (inactive) | 0.0988 (inactive) and 0.882 (inactive) | 0.0037 (inactive) and -1.37 (inactive) | -0.0731 and 2.28 | -2.97 (inactive) and -0.233 (inactive) | 0.743 (inactive) and 0.178 (inactive) | 0.244 and -0.624
